# Values without a mark were called inactive. Inconclusive results are not listed. A call without a number means that no potency is given here. Calls of active or inactive are those of the source. Unless noted, the call rests on the fitted dose curve; in most records, active means well fitted curve in the direction sought with a large enough effect in the repeat runs; inconclusive means weak or mixed curves; inactive means no such curve, though single readings can be large; an effect the other way counts as inactive or inconclusive.
# How the values were obtained:
# [1] = biological target: Estrogen receptor beta (Homo sapiens) (UniProt Q92731); assay: qHTS assay to identify small molecule agonists of the estrogen receptor beta (ER-beta) signaling pathway (AID 1259377; active means well fitted activation curve with a large enough effect in the signal ratio in the repeat runs, not every such curve was filed as active; the % refers to the signal ratio)
# Chain of Estrogen receptor beta (Homo sapiens) (Q92731 whole entry, looked up): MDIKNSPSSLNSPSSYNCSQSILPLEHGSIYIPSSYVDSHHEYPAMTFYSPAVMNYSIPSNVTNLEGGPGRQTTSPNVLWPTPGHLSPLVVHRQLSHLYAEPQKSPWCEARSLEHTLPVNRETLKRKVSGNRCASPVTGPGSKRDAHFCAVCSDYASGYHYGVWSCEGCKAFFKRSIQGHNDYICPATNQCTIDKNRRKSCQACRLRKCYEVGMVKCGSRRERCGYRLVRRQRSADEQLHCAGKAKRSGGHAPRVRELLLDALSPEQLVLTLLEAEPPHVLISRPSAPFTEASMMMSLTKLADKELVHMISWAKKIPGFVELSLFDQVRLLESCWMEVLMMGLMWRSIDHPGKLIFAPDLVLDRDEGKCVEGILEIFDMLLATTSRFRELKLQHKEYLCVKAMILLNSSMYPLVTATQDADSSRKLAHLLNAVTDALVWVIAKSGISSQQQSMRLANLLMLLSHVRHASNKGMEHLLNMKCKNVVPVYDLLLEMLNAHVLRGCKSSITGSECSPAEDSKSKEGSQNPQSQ
# Procedure, shortened: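 Read-out: beta-lactamase FRET fluorescence. Cell line: ER-beta-UAS-bla HEK293T in 2% charcoal-stripped FBS. Exposure: 16 hr at 37C. Substrate step: 2 h at room temperature.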
# [2] = biological target: Estrogen receptor beta (Homo sapiens) (UniProt Q92731); assay: qHTS assay to identify small molecule antagonists of the estrogen receptor beta (ER-beta) signaling pathway (AID 1259378; active means well fitted inhibition curve with a large enough effect in the signal ratio in the repeat runs, not every such curve was filed as active; the % refers to the signal ratio)
# Procedure, shortened: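 ER-beta-UAS-bla HEK293T cells in 2% charcoal-stripped FBS medium treated with compound plus 1nM final 17-beta-estradiol for 16 hr at 37C. Beta-lactamase reporter read by FRET substrate fluorescence after 2 hours at room temperature.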
# [3] = qHTS assay to identify small molecule agonists of the androgen receptor (AR) signaling pathway in the presence of an antagonist - cell viability counter screen (AID 1259379);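 further: MDA-kb2 human breast cancer cells carrying an MMTV luciferase reporter; series mostly up to about 92 µM; nearly all actives have a fitted effect of over 25% in size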
# Procedure, shortened: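 Seed MDA-kb2 at 3,000 cells/well; incubate 5 hr, 37C, 0% CO2. Add nilutamide to 3.0uM final, then pin compounds at 15 concentrations. Incubate 16 hr. Add CellTiter-Fluor at 15 hr, read fluorescence after 1 hr.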
# [4] = qHTS assay to identify small molecule agonists of the estrogen receptor beta (ER-beta) signaling pathway - cell viability counter screen (AID 1259380); further: nearly all actives have a fitted effect of over 30% in size
# Procedure, shortened: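 CellTiter-Glo read, 30 min RT, same wells as bla assay; cells ER-beta-UAS-bla HEK293T; 16 hr compound, 37C; medium 2% charcoal-stripped FBS.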
# [5] = qHTS assay to identify small molecule antagonists of the estrogen receptor beta (ER-beta) signaling pathway - cell viability counter screen (AID 1259382); further: series mostly up to about 92 µM; nearly all actives have a fitted effect of over 55% in size
# Procedure, shortened: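 In this multiplexed counter screen, cells were seeded at 2,000 per well in medium with 2% charcoal-stripped FBS and incubated 6 hr before compound and 1nM final E2 were added. Sixteen hours later, ATP-based luminescence reported viability.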
# [6] = biological target: Estrogen receptor (Homo sapiens) (UniProt P03372); assay: qHTS assay to identify small molecule agonists of the estrogen receptor alpha (ER-alpha) signaling pathway in the presence of an antagonist (AID 1259383; calls by dose curve; further: top concentration of the series differs between compounds; nearly all actives have a fitted effect of over 15% in size)
# Chain of Estrogen receptor (Homo sapiens) (P03372 whole entry, looked up): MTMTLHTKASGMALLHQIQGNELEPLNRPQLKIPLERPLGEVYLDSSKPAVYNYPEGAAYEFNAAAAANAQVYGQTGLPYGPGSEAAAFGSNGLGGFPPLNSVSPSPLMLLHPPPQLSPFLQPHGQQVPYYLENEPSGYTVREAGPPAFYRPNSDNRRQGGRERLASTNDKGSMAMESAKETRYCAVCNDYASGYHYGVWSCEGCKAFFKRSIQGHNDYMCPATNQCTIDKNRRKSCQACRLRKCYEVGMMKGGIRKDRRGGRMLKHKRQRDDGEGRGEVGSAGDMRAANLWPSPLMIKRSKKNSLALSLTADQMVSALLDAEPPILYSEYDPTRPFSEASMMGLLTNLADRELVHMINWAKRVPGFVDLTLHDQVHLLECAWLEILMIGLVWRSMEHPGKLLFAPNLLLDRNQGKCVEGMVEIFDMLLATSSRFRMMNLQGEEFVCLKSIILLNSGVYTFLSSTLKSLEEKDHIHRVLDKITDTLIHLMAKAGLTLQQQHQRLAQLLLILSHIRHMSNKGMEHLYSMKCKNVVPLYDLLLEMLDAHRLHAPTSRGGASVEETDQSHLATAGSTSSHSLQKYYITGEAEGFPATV
# Procedure, shortened: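 Stably transfected VM7Luc4E2 reporter cells, kept 5 days in charcoal-stripped serum, received ICI-182,780 at 10.0nM final before compound addition. Following 22hr incubation at 37C and 5% CO2, luciferase signal was read by luminescence.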
# [7] = qHTS assay to identify small molecule agonists or antagonists of the thyroid stimulating hormone receptor (TSHR) signaling pathway - wild type cell line counter screen (AID 1259384; calls by dose curve)
# Procedure, shortened: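 Wild-type Hek293 cells, 800/well, 18 h at 37C, then compound with Ro20-1724 for 30 min RT. cAMP by HTRF (cAMP-d2/anti-cAMP cryptate), 1 h RT, fluorescence read. 15 concentrations, triplicates.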
# [8] = biological target: Thyrotropin receptor (Homo sapiens) (UniProt P16473); assay: qHTS assay to identify small molecule antagonists of the thyroid stimulating hormone receptor (TSHR) signaling pathway (AID 1259385; calls by dose curve; further: nearly all actives have a fitted effect of over 20% in size)
# Chain of Thyrotropin receptor (Homo sapiens) (P16473 whole entry, looked up): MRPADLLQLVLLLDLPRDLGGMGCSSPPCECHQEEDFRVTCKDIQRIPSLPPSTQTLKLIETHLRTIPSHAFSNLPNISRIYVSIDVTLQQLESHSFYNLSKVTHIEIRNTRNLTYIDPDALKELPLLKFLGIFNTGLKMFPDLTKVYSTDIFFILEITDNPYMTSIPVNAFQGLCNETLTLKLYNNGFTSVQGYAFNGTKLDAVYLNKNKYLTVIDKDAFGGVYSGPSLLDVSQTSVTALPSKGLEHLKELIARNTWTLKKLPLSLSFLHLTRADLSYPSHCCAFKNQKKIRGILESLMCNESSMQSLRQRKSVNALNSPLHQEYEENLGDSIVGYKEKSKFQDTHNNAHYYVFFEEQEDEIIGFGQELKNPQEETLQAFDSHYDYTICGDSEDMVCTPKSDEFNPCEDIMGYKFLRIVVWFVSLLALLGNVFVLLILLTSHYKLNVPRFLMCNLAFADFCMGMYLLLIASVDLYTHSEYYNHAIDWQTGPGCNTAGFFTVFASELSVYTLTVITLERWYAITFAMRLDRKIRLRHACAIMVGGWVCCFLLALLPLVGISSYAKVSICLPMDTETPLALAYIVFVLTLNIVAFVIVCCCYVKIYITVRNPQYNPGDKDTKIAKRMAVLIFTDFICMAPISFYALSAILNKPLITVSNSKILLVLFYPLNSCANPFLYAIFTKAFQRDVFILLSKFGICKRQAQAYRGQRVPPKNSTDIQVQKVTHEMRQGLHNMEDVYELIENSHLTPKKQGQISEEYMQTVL
# Procedure, shortened: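 TSHR-HEK293 cells (800/well) plated 18 h, then compounds with Ro20-1724 and TSH at 1.5 ng/mL final, 30 min at room temperature. cAMP quantified by HTRF (cAMP-d2/anti-cAMP-cryptate, 1 h); 15 concentrations in triplicate.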
# [9] = qHTS assay to identify small molecule agonists of the estrogen receptor alpha (ER-alpha) signaling pathway in the presence of an antagonist - cell viability counter screen (AID 1259386);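 further: series mostly up to about 92 µM; cells exposed to compounds for 22 h at 37 °C before the viability read; nearly all actives have a fitted effect of over 30% in size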
# Procedure, shortened: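 Viability counter screen using VM7Luc4E2 (full-length ER-alpha, four ERE-luciferase). The cells were treated with compounds alongside ICI-182,780 10.0nM for 22hr, and live-cell protease fluorescence was quantified with CellTiter-Fluor.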
# [10] = biological target: Progesterone receptor (Homo sapiens) (UniProt P06401); assay: qHTS assay to identify small molecule antagonists of the progesterone receptor (PR) signaling pathway (AID 1346795; active means well fitted inhibition curve with a large enough effect in the signal ratio in the repeat runs, not every such curve was filed as active; the % refers to the signal ratio; further: potency means the concentration at half of the fitted maximal effect)
# Chain of Progesterone receptor (Homo sapiens) (P06401 whole entry, looked up): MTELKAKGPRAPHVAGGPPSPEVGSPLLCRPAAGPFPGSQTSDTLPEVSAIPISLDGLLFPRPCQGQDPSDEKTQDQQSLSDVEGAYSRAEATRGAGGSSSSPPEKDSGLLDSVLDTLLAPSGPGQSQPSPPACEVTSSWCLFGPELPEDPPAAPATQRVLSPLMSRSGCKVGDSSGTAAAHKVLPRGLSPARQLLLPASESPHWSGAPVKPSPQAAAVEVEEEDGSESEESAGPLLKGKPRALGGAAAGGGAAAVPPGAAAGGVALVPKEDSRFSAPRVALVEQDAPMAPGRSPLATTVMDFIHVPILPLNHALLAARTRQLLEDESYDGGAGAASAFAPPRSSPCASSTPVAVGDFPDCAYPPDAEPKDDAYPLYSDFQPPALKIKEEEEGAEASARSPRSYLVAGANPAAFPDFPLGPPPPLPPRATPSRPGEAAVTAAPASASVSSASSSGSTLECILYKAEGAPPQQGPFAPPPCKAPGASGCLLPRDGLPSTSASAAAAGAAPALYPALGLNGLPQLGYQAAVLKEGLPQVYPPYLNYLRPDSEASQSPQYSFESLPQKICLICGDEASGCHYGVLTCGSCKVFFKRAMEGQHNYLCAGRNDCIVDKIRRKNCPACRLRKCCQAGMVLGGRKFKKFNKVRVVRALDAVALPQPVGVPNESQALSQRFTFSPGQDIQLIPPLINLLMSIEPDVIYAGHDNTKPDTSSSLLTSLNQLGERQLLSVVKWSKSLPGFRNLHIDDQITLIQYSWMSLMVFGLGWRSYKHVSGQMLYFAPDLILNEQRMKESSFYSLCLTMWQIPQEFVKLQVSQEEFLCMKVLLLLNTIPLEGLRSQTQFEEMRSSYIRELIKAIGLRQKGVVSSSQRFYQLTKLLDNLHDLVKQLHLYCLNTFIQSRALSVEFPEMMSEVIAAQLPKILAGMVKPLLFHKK
# Procedure, shortened: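 In HEK293T cells bearing the PR-UAS-bla reporter, compound effects on promegestone-driven (1 nM) beta-lactamase expression are assessed after 16 hr using a fluorescent FRET substrate incubated 2 hr at room temperature.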
# [11] = qHTS assay to identify small molecule antagonists of the progesterone receptor (PR) signaling pathway - cell viability counter screen (AID 1346798); further: series mostly up to about 92 µM; nearly all actives have a fitted effect of over 50% in size
# Procedure, shortened: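 Following a 4 hr attachment, PR-UAS-bla HEK293T cells in charcoal-stripped FBS medium were exposed to compounds with R5020 for 16 hr; CellTiter-Glo was added and luminescence read after 30 min at room temperature.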
# [12] = qHTS assay to identify small molecule antagonists of the TGF-beta/Smad signaling pathway - cell viability counter screen (AID 1346824); further: nearly all actives have a fitted effect of over 50% in size
# Procedure, shortened: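 SBE-bla HEK 293T cells, incubated overnight, then compound plus 0.25 ng/mL TGF-beta1 (stock added) for 5 hr at 37 C. Viability was read in the same wells by CellTiter-Glo luminescence after 30 min at room temperature.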
# [13] = qHTS assay to identify small molecule agonists of the TGF-beta/Smad signaling pathway - cell viability counter screen (AID 1346829); further: top concentration of the series differs between compounds; nearly all actives have a fitted effect of over 45% in size
# Procedure, shortened: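 Luminescence from CellTiter-Glo, read after a 30 min room-temperature incubation, gives cell viability of SBE-bla HEK 293T cells treated 5 hr with compounds at 37 C.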
# [14] = qHTS assay to identify small molecule agonists of the TGF-beta/Smad signaling pathway (AID 1346859; active means well fitted activation curve with a large enough effect in the signal ratio in the repeat runs, not every such curve was filed as active; the % refers to the signal ratio; further: series mostly up to about 77 µM)
# Procedure, shortened: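 Each well held 4,000 SBE-bla HEK 293T cells incubated overnight before compound addition; 5 hr later the cleavable FRET substrate went on for 2 hr at room temperature, and fluorescence was read at two emissions.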
# [15] = biological target: Progesterone receptor (Homo sapiens) (UniProt P06401); assay: qHTS assay to identify small molecule agonists of the progesterone receptor (PR) signaling pathway (AID 1346784; calls by dose curve; further: nearly all actives have a fitted effect of over 30% in size)
# Procedure, shortened: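 Compounds were tested for PR agonism in HEK 293T cells bearing a beta-lactamase gene under UAS control. Treatment lasted 16 hr at 37C; signal came from fluorescence of a FRET substrate.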
# [16] = qHTS assay to identify small molecule agonists of the progesterone receptor (PR) signaling pathway - cell viability counter screen (AID 1346799; calls by dose curve; further: nearly all actives have a fitted effect of over 45% in size)
# Procedure, shortened: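 Here, 3,000 PR-UAS-bla HEK293T cells per well were treated with compounds for 16 hr after a 6 hr preincubation at 37C and 5% CO2; cell viability is the CellTiter-Glo luminescence signal.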
# [17] = biological target: Thyrotropin-releasing hormone receptor (Homo sapiens) (UniProt P34981); assay: qHTS assay to identify small molecule agonists of the thyrotropin-releasing hormone receptor (TRHR) signaling pathway (AID 1346891; calls by dose curve; further: series mostly up to about 58 µM)
# Chain of Thyrotropin-releasing hormone receptor (Homo sapiens) (P34981 whole entry, looked up): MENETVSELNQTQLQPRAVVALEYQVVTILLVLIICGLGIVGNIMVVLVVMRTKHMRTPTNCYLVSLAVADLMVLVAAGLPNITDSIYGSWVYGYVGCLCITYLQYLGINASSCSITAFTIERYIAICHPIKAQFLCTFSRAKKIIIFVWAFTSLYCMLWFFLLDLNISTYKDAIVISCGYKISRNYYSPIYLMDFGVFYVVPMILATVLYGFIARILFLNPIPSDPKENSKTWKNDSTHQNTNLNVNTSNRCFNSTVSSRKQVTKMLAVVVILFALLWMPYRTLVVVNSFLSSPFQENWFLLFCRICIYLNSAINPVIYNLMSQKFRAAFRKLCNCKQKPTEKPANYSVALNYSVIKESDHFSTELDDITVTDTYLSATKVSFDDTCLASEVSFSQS
# Procedure, shortened: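 Screening of agonists relied on calcium signalling in HEK293 cells expressing human TRHR: dye loading 2 h at 37 °C preceded compound addition and a 3-min fluorescence time course.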
# [18] = Human pregnane X receptor (PXR) small molecule agonists, qHTS cell viability counter screen (AID 1346977); further: nearly all actives have a fitted effect of over 50% in size
# Procedure, shortened: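 Tox21 qHTS format; PXR-Luc HepG2, 2,000/well, charcoal-stripped FBS 5%. Cpd exposure 24hr. Read: CellTiter-Fluor fluorescence, multiplexed with luciferase.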
# [19] = biological target: Thyrotropin-releasing hormone receptor (Homo sapiens) (UniProt P34981); assay: qHTS assay to identify small molecule antagonists of the thyrotropin-releasing hormone receptor (TRHR) signaling pathway (AID 1346877; active means well fitted inhibition curve with a large enough effect in the repeat runs, not every such curve was filed as active; further: series mostly up to about 51 µM)
# Procedure, shortened: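 Following an 18 h incubation at 37 °C and a 2 h calcium dye load, TRHR-HEK293 cells were exposed to compound (5 min, room temperature) and challenged with TRH, 1 nM final.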
# [20] = biological target: Androgen receptor (Homo sapiens) (UniProt P10275); assay: qHTS assay to identify small molecule agonists of the androgen receptor (AR) signaling pathway in the presence of an antagonist (AID 1259381; calls by dose curve; further: nearly all actives have a fitted effect of over 15% in size)
# Chain of Androgen receptor (Homo sapiens) (P10275 whole entry, looked up): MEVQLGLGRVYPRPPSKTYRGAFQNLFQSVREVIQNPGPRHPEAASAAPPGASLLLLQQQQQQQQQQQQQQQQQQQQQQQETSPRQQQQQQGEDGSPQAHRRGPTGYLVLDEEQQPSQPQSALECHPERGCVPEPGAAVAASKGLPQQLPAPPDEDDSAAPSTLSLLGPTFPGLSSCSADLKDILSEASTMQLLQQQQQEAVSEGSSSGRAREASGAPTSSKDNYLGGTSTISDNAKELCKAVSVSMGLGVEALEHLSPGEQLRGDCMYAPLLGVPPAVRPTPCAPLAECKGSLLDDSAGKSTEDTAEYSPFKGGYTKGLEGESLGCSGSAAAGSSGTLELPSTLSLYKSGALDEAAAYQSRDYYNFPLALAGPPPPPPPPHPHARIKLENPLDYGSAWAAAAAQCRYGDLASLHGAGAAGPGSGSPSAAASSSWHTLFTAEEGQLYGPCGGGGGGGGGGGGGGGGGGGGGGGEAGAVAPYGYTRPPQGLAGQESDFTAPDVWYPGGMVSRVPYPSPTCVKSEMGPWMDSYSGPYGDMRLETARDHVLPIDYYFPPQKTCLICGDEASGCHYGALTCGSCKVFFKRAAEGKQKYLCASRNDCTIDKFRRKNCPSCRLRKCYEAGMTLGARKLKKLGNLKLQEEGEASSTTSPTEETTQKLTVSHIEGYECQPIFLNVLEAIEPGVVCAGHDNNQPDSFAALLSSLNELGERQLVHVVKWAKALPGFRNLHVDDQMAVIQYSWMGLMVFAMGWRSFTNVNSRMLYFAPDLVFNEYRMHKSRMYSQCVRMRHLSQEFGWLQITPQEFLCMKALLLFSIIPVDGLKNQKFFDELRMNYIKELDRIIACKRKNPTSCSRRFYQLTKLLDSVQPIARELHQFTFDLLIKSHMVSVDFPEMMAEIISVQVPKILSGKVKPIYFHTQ
# Procedure, shortened: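 Test compounds at 15 concentrations were incubated for 16hr with MDA-kb2 reporter cells in presence of 3.0uM nilutamide (final). Signal: ONE-Glo luciferase luminescence.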
SMILES,Potency [1],Potency [2],Potency [3],Potency [4],Potency [5],Potency [6],outcome [7],Potency [8],Potency [9],Potency [10],Potency [11],Potency [12],Potency [13],Potency [14],outcome [15],Potency [16],Potency [17],Potency [18],Potency [19],Potency [20]
CCCCNc1c(C(=O)OCC)c(C)nc2c1cnn2CC,inactive,inactive,inactive,inactive,inactive,inactive,inactive,inactive,inactive,26.6 µM (active),inactive,inactive,inactive,inactive,,,,,,
Cc1cncc(C)c1,inactive,inactive,inactive,inactive,inactive,inactive,inactive,inactive,inactive,inactive,inactive,inactive,inactive,inactive,inactive,inactive,inactive,inactive,,
CC1(C)C(=O)N(CO)C(=O)N1CO,inactive,inactive,inactive,inactive,inactive,inactive,inactive,inactive,inactive,inactive,inactive,inactive,inactive,inactive,inactive,inactive,inactive,inactive,inactive,
Brc1ccccn1,inactive,inactive,inactive,inactive,inactive,inactive,inactive,inactive,,inactive,inactive,inactive,inactive,inactive,inactive,inactive,inactive,inactive,inactive,
CCC(=O)OCCc1ccccc1,inactive,inactive,inactive,inactive,inactive,inactive,inactive,inactive,inactive,,inactive,inactive,inactive,inactive,inactive,inactive,inactive,inactive,,
CCCCCCCC/C=C/CCCOC(C)=O,inactive,inactive,inactive,inactive,inactive,inactive,inactive,,inactive,inactive,inactive,inactive,inactive,inactive,inactive,inactive,inactive,,inactive,
C[C@@H]1CC[C@H]2C(C)(C)[C@H]3C[C@@]12CC[C@@]3(C)O,inactive,inactive,inactive,inactive,,inactive,inactive,inactive,inactive,,inactive,inactive,inactive,inactive,inactive,inactive,,inactive,,inactive

# Source: PubChem BioAssay (Tox21)
